# About 79,000 compounds went through this panel and 15% of them were active in at least one assay; those are over-represented in the sample as a whole. Unmarked numbers belong to inactive results. Active and inactive are the calls of the source. No stated cut-off is given here; in the data, active means growth inhibition above about 70%; inactive means the rest.
# Key:
# [1] = NCI Yeast Anticancer Drug Screen. Data for the rad52 strain (AID 147);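 further: 0% = growth of vehicle-treated control cultures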; details: S. cerevisiae rad52 mutant growth inhibition, hits give high values
# How it was run: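 The repair-mutant yeast strain was incubated with compounds, then growth was read and inhibition derived relative to vehicle.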
# [2] = NCI Yeast Anticancer Drug Screen. Data for the wt1 strain (AID 149);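 further: 0% = growth of vehicle-treated wt1 cultures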; details: S. cerevisiae wt1 strain (SPY 50644) growth inhibition, hits give high values
# How it was run: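 Each compound is tested on wt1 yeast and the loss of growth versus vehicle gives the inhibition value.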
# [3] = NCI Yeast Anticancer Drug Screen. Data for the rad50EPP+ strain (AID 151);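 further: 0% = growth of vehicle-treated control cultures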; details: S. cerevisiae rad50 mutant strain, hits give high values
# How it was run: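 Vehicle-normalised growth inhibition; rad50EPP+ yeast strain, altered in DNA damage repair, compound-treated.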
# [4] = NCI Yeast Anticancer Drug Screen. Data for the mgt1 strain (AID 153); details: S. cerevisiae mgt1 mutant growth inhibition, hits give high values
# How it was run: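 Vehicle-normalized growth inhibition is determined in mgt1 yeast, a strain selected for a defined alteration in DNA repair or cell cycle control.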
# [5] = NCI Yeast Anticancer Drug Screen. Data for the rad50 strain (AID 155);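 further: 0% = growth of vehicle-only cultures of the same strain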; details: S. cerevisiae rad50 strain growth inhibition, hits give high values
# How it was run: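 Vehicle-treated cultures provide the reference for the growth inhibition reported for compound-exposed, repair-deficient yeast.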
# [6] = NCI Yeast Anticancer Drug Screen. Data for the mec2-1 strain (AID 157); details: S. cerevisiae mec2-1 strain, hits give high values
# How it was run: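 Mutant yeast (mec2-1) grown with compound; growth inhibition relative to vehicle control reported.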
# [7] = NCI Yeast Anticancer Drug Screen. Data for the rad14 strain (AID 159);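 further: 0% = growth of vehicle-treated control cultures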; details: S. cerevisiae rad14 strain growth inhibition, hits give high values
# How it was run: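 Inhibition of growth is reported for a repair-deficient yeast mutant following compound treatment, calculated relative to cultures that received vehicle.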
# [8] = NCI Yeast Anticancer Drug Screen. Data for the sgs1 mgt1 strain (AID 161);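 further: 0% = growth of cultures given vehicle only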; details: S. cerevisiae sgs1 mgt1 strain, hits give high values
# How it was run: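 Compounds are added to genetically altered yeast, and growth is compared with cultures given vehicle alone to give percent inhibition.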
# [9] = NCI Yeast Anticancer Drug Screen. Data for the CLN2oe strain (AID 163);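 further: 0% = growth of vehicle-only control cultures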; details: S. cerevisiae CLN2oe strain, hits give high values
# How it was run: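 Compounds are applied to yeast harbouring a defined cell-cycle control change; reduced growth compared with vehicle-treated controls gives the value.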
# [10] = NCI Yeast Anticancer Drug Screen. Data for the cln2 rad14 strain (AID 165);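 further: 0% = growth equal to vehicle treated cultures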; details: S. cerevisiae cln2 rad14 strain, hits give high values
# How it was run: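 Readout is yeast growth inhibition versus vehicle-treated controls, using a strain with cln2 and rad14 alterations exposed to compound.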
# [11] = NCI Yeast Anticancer Drug Screen. Data for the bub3 strain (AID 167); details: S. cerevisiae bub3 mutant strain, hits give high values
# How it was run: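 Mutant yeast screening strain plus compound; vehicle-treated cultures serve as the 0% inhibition reference.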
# [12] = NCI Yeast Anticancer Drug Screen. Data for the wt2 strain (AID 169); details: S. cerevisiae wt2 strain growth inhibition, hits give high values
# How it was run: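 Against vehicle-treated controls, the growth of yeast exposed to each compound was compared, and the inhibition was recorded.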
# [13] = NCI Yeast Anticancer Drug Screen. Data for the mlh1 strain (AID 171);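 further: 0% = growth of vehicle-treated control cultures of the same strain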; details: S. cerevisiae mlh1 strain growth inhibition, hits give high values
# How it was run: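 Measured: yeast growth. Reference: vehicle-treated controls. Organism: strain with a defined alteration affecting DNA damage repair or cell cycle control, treated with compound.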
# [14] = NCI Yeast Anticancer Drug Screen. Data for the sgs1 strain (AID 173);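 further: 0% = growth of vehicle-only control cultures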; details: S. cerevisiae sgs1 mutant, hits give high values
# How it was run: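 Each compound was added to cultures of the altered yeast strain. Growth was recorded, and inhibition was derived by comparison with vehicle controls.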
# [15] = NCI Yeast Anticancer Drug Screen. Data for the mlh1 rad18 strain (AID 175); details: S. cerevisiae mlh1 rad18 strain growth inhibition, hits give high values
# How it was run: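 Genetically defined yeast (DNA repair-deficient) exposed to compounds; growth inhibition determined relative to vehicle.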
# [16] = NCI Yeast Anticancer Drug Screen. Data for the rad18 strain (AID 177); details: S. cerevisiae rad18 mutant growth inhibition, hits give high values
# How it was run: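 Vehicle-treated cultures served as the baseline for scoring compound-induced growth inhibition in DNA-repair-mutant yeast.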
# [17] = at 5.0 µM (retest, dose inferred, filed as 0.5)
# [18] = at 50.0 µM (retest, dose inferred, filed as 5.0)
structure (smiles),measurement,setting,value
CCN(CC)CCNc1ccc([N+](=O)[O-])c2nc3ccccc3c(N)c12,growth inhibition,[1]; at 1.2 µM,1%
same,growth inhibition,[1]; at 3.7 µM,-6%
same,growth inhibition,[1]; at 11.0 µM,10%
same,growth inhibition,[1]; at 33.0 µM,31%
same,growth inhibition,[1]; at 100.0 µM,81% (active)
same,growth inhibition,[2]; at 1.2 µM,-10%
same,growth inhibition,[2]; at 3.7 µM,-7%
same,growth inhibition,[2]; at 11.0 µM,-13%
same,growth inhibition,[2]; at 33.0 µM,-9%
same,growth inhibition,[2]; at 100.0 µM,-6%
same,growth inhibition,[3]; at 1.2 µM,-14%
same,growth inhibition,[3]; at 3.7 µM,-4%
same,growth inhibition,[3]; at 11.0 µM,1%
same,growth inhibition,[3]; at 33.0 µM,34%
same,growth inhibition,[3]; at 100.0 µM,77% (active)
same,growth inhibition,[4]; at 1.2 µM,-14%
same,growth inhibition,[4]; at 3.7 µM,-18%
same,growth inhibition,[4]; at 11.0 µM,-20%
same,growth inhibition,[4]; at 33.0 µM,-21%
same,growth inhibition,[4]; at 100.0 µM,-15%
same,growth inhibition,[5]; at 1.2 µM,10%
same,growth inhibition,[5]; at 3.7 µM,14%
same,growth inhibition,[5]; [17],2%
same,growth inhibition,[5]; at 11.0 µM,15%
same,growth inhibition,[5]; at 33.0 µM,46%
same,growth inhibition,[5]; [18],71% (active)
same,growth inhibition,[5]; at 50.0 µM,74.3% (active)
same,growth inhibition,[5]; at 100.0 µM,84% (active)
same,growth inhibition,[6]; at 1.2 µM,-13%
same,growth inhibition,[6]; at 3.7 µM,-23%
same,growth inhibition,[6]; [17],-5%
same,growth inhibition,[6]; at 11.0 µM,-11%
same,growth inhibition,[6]; at 33.0 µM,-13%
same,growth inhibition,[6]; [18],-2%
same,growth inhibition,[6]; at 50.0 µM,35.2%
same,growth inhibition,[6]; at 100.0 µM,0%
same,growth inhibition,[7]; at 1.2 µM,-8%
same,growth inhibition,[7]; at 3.7 µM,-19%
same,growth inhibition,[7]; at 11.0 µM,-26%
same,growth inhibition,[7]; at 33.0 µM,-34%
same,growth inhibition,[7]; at 100.0 µM,-8%
same,growth inhibition,[8]; [17],-4%
same,growth inhibition,[8]; [18],6%
same,growth inhibition,[8]; at 50.0 µM,82.1% (active)
same,growth inhibition,[9]; at 1.2 µM,5%
same,growth inhibition,[9]; at 3.7 µM,-7%
same,growth inhibition,[9]; at 11.0 µM,-12%
same,growth inhibition,[9]; at 33.0 µM,-6%
same,growth inhibition,[9]; at 100.0 µM,4%
same,growth inhibition,[10]; [17],7%
same,growth inhibition,[10]; [18],39%
same,growth inhibition,[10]; at 50.0 µM,36.6%
same,growth inhibition,[11]; at 1.2 µM,-15%
same,growth inhibition,[11]; at 3.7 µM,-40%
same,growth inhibition,[11]; [17],-9%
same,growth inhibition,[11]; at 11.0 µM,-21%
same,growth inhibition,[11]; at 33.0 µM,-12%
same,growth inhibition,[11]; [18],20%
same,growth inhibition,[11]; at 50.0 µM,7.35%
same,growth inhibition,[11]; at 100.0 µM,-11%
same,growth inhibition,[12]; at 1.2 µM,1%
same,growth inhibition,[12]; at 3.7 µM,-1%
same,growth inhibition,[12]; at 11.0 µM,-2%
same,growth inhibition,[12]; at 33.0 µM,-3%
same,growth inhibition,[12]; at 100.0 µM,2%
same,growth inhibition,[13]; at 1.2 µM,-5%
same,growth inhibition,[13]; at 3.7 µM,-7%
same,growth inhibition,[13]; at 11.0 µM,-9%
same,growth inhibition,[13]; at 33.0 µM,-4%
same,growth inhibition,[13]; at 100.0 µM,8%
same,growth inhibition,[14]; at 1.2 µM,-4%
same,growth inhibition,[14]; at 3.7 µM,2%
same,growth inhibition,[14]; at 11.0 µM,6%
same,growth inhibition,[14]; at 33.0 µM,-2%
same,growth inhibition,[14]; at 100.0 µM,13%
same,growth inhibition,[15]; [17],-28%
same,growth inhibition,[15]; [18],15%
same,growth inhibition,[15]; at 50.0 µM,85.2% (active)
same,growth inhibition,[16]; at 1.2 µM,-6%
same,growth inhibition,[16]; at 3.7 µM,-9%
same,growth inhibition,[16]; at 11.0 µM,-10%
same,growth inhibition,[16]; at 33.0 µM,-8%
same,growth inhibition,[16]; at 100.0 µM,-4%
Cc1cccc[n+]1C1CCc2c(ccc3ccccc23)C1=O (stereo unspecified),growth inhibition,[1]; at 1.2 µM,5%
same,growth inhibition,[1]; at 3.7 µM,2%
same,growth inhibition,[1]; at 11.0 µM,1%
same,growth inhibition,[1]; at 33.0 µM,14%
same,growth inhibition,[1]; at 100.0 µM,70% (active)
same,growth inhibition,[2]; at 1.2 µM,-2%
same,growth inhibition,[2]; at 3.7 µM,-4%
same,growth inhibition,[2]; at 11.0 µM,-1%
same,growth inhibition,[2]; at 33.0 µM,-3%
same,growth inhibition,[2]; at 100.0 µM,13%
same,growth inhibition,[3]; at 1.2 µM,6%
same,growth inhibition,[3]; at 3.7 µM,9%
same,growth inhibition,[3]; at 11.0 µM,8%
same,growth inhibition,[3]; at 33.0 µM,37%
same,growth inhibition,[3]; at 100.0 µM,63%
same,growth inhibition,[4]; at 1.2 µM,-4%
same,growth inhibition,[4]; at 3.7 µM,2%
same,growth inhibition,[4]; at 11.0 µM,0%
same,growth inhibition,[4]; at 33.0 µM,2%
same,growth inhibition,[4]; at 100.0 µM,35%
same,growth inhibition,[5]; at 1.2 µM,5%
same,growth inhibition,[5]; at 3.7 µM,2%
same,growth inhibition,[5]; [17],-1%
same,growth inhibition,[5]; at 11.0 µM,0%
same,growth inhibition,[5]; at 33.0 µM,16%
same,growth inhibition,[5]; [18],40%
same,growth inhibition,[5]; at 50.0 µM,74.9% (active)
same,growth inhibition,[5]; at 100.0 µM,68%
same,growth inhibition,[6]; at 1.2 µM,-1%
same,growth inhibition,[6]; at 3.7 µM,-4%
same,growth inhibition,[6]; [17],2%
same,growth inhibition,[6]; at 11.0 µM,-1%
same,growth inhibition,[6]; at 33.0 µM,2%
same,growth inhibition,[6]; [18],70% (active)
same,growth inhibition,[6]; at 50.0 µM,74.3% (active)
same,growth inhibition,[6]; at 100.0 µM,62%
same,growth inhibition,[7]; at 1.2 µM,4%
same,growth inhibition,[7]; at 3.7 µM,2%
same,growth inhibition,[7]; at 11.0 µM,3%
same,growth inhibition,[7]; at 33.0 µM,12%
same,growth inhibition,[7]; at 100.0 µM,61%
same,growth inhibition,[8]; [17],3%
same,growth inhibition,[8]; [18],55%
same,growth inhibition,[8]; at 50.0 µM,93.3% (active)
same,growth inhibition,[9]; at 1.2 µM,-6%
same,growth inhibition,[9]; at 3.7 µM,-3%
same,growth inhibition,[9]; at 11.0 µM,-5%
same,growth inhibition,[9]; at 33.0 µM,-1%
same,growth inhibition,[9]; at 100.0 µM,48%
same,growth inhibition,[10]; [17],0%
same,growth inhibition,[10]; [18],26%
same,growth inhibition,[10]; at 50.0 µM,26.6%
same,growth inhibition,[11]; at 1.2 µM,-2%
same,growth inhibition,[11]; at 3.7 µM,0%
same,growth inhibition,[11]; [17],-4%
same,growth inhibition,[11]; at 11.0 µM,3%
same,growth inhibition,[11]; at 33.0 µM,18%
same,growth inhibition,[11]; [18],70% (active)
same,growth inhibition,[11]; at 50.0 µM,98.2% (active)
same,growth inhibition,[11]; at 100.0 µM,72% (active)
same,growth inhibition,[12]; at 1.2 µM,-6%
same,growth inhibition,[12]; at 3.7 µM,-8%
same,growth inhibition,[12]; at 11.0 µM,-11%
same,growth inhibition,[12]; at 33.0 µM,-9%
same,growth inhibition,[12]; at 100.0 µM,65%
same,growth inhibition,[13]; at 1.2 µM,2%
same,growth inhibition,[13]; at 3.7 µM,1%
same,growth inhibition,[13]; at 11.0 µM,2%
same,growth inhibition,[13]; at 33.0 µM,10%
same,growth inhibition,[13]; at 100.0 µM,68%
same,growth inhibition,[14]; at 1.2 µM,-14%
same,growth inhibition,[14]; at 3.7 µM,-6%
same,growth inhibition,[14]; at 11.0 µM,-26%
same,growth inhibition,[14]; at 33.0 µM,-5%
same,growth inhibition,[14]; at 100.0 µM,69%
same,growth inhibition,[15]; [17],2%
same,growth inhibition,[15]; [18],73% (active)
same,growth inhibition,[15]; at 50.0 µM,89.7% (active)
same,growth inhibition,[16]; at 1.2 µM,2%
same,growth inhibition,[16]; at 3.7 µM,3%
same,growth inhibition,[16]; at 11.0 µM,2%
same,growth inhibition,[16]; at 33.0 µM,6%
same,growth inhibition,[16]; at 100.0 µM,79% (active)

# Reference: PubChem BioAssay (NCI)
